Compound activity: PubChem BioAssay, National Center for Advancing Translational Sciences (NCATS)
uPA generation – cell surface uPA generation inhibition; cell surface uPA generation assay, qHTS; 330,000 compounds, 0.31% hits; Potency, µM (series often up to 38.3 µM), actives largely listed as inhibitors; active = well fitted inhibition curve with a large enough effect; inconclusive = small, poorly fitted or top-dose-only effect; inactive = no such curve, though single readings can be large or run the other way; tested in mouse RAW 264.7 cells; note: nearly all actives have a fitted effect of over 55% in size
Mito fusion yeast – inhibitors of mitochondrial division or activators of mitochondrial fusion. Potency, µM (series often up to 46.1 µM), usual class: activators. 320,000 compounds, 0.23% hits. S. cerevisiae fusion-defective mutant growth rescue, CellTiterGlo 48 h. AID 485298; active = well fitted activation curve with a large enough effect; inconclusive = small, poorly fitted or top-dose-only effect; inactive = no such curve, though single readings can be large or run the other way; note: nearly all actives have a fitted effect of over 45% in size
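Growth-rescue viability read-out: after 48 h at the non-permissive 37C in glycerol/ethanol YPEG, yeast mitochondrial fusion mutants are measured by CellTiterGlo luminescence; compounds (23 nl pinned per well) restoring growth score as division inhibitors or fusion activators.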
Six1-Eya2 inh – blocks human Six1 binding to Eya2. activity change, % (no concentration beside the values). Q15475+O00167. AID 651725. AlphaScreen GST-Six1/His-Eya2 binding, biochemical; stronger effect = lower value. 360,000 compounds, 0.56% hits
Target sequence (O00167 whole entry, looked up): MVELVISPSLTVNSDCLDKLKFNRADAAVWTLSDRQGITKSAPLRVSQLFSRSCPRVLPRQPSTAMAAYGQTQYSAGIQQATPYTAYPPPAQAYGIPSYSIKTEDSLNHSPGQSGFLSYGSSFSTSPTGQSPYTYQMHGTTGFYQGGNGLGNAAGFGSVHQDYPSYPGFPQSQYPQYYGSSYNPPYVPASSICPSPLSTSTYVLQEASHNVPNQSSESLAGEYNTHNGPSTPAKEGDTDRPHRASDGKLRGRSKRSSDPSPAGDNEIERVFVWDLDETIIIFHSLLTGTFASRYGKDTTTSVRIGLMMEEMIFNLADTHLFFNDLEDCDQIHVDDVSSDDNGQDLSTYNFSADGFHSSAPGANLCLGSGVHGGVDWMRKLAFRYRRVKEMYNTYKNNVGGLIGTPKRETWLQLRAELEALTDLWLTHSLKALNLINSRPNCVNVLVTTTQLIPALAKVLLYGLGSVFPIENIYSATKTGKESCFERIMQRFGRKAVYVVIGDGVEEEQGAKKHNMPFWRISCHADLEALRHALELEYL
Target sequence (Q15475 whole entry, looked up): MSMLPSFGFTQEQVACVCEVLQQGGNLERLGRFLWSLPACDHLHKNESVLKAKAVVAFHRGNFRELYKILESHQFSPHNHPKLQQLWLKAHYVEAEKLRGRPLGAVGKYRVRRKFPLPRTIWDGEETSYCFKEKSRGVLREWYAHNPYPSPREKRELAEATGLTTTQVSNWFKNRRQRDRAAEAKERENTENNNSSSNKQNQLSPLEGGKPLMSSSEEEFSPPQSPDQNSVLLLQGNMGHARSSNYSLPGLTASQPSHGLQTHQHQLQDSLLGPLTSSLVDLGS
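Compounds are tested against tagged Six1 and Eya2 proteins bridged by glutathione donor and nickel acceptor beads; after a one-hour incubation at 37 °C without light, AlphaScreen emission is recorded.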
CtBP-E1A inh – inhibitors of CtBP/E1A interaction. AlphaScreen GST-E1A/His-CtBP binding, 1536-well; stronger effect = lower value. activity change, % (test concentration not listed). 340,000 compounds, 0.49% hits. AID 651724
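AlphaScreen with 125 nM GST-E1A and 125 nM His-CtBP (5X stocks) in Tris pH 8.0, 300 mM NaCl, BSA, Tween 20, TCEP. Compounds preincubated 2 h at 37 deg C, then glutathione donor/nickel acceptor beads added for 1 h at 37 deg C in dark.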
MBNL1 CUG block – blocks human MBNL1 binding to CUG repeat RNA | AID 2675 | Q9NR56 | 280,000 compounds, 0.036% hits | Potency, µM (highest dose often 57.5 µM), most hits filed as inhibitors | TR-FRET MBNL1-His/biotin-(CUG)12 binding, 665/545 ratio; active = well fitted inhibition curve with a large enough effect in the signal ratio, with a control signal flat, not every such curve was filed as active; inconclusive = small, poorly fitted or top-dose-only effect, or effect the other way, or a change in a side signal; inactive = no such curve, though single readings can be large or run the other way; the % refers to the signal ratio
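Compounds (final 92 nM to 58 uM) are added to His-tagged MBNL1 and biotin-(CUG)12, then terbium anti-His antibody and streptavidin-XL665 (5 nM final). After 60 min at room temperature, the 665/545 nm ratio is read.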
A number is an active result; . = inactive; ? = inconclusive; / = no result given; ! = not active in a repeat; [ ] = dose if it differs, or a comment. This is a sample that favours compounds with a hit; in the whole collection about 1.1% have one here. Cut-off read from the data, not from the text of the source, unless noted: active = activity change below about -65%; inconclusive = mostly about -30% to -63%; inactive = weaker than that.

SMILES	uPA generation	Mito fusion yeast	Six1-Eya2 inh	CtBP-E1A inh	MBNL1 CUG block
COc1ccc(C2=Nn3c(nnc3-c3ccccc3OC)SC2)cc1OC	.	.	.	?	.
COc1ccccc1-n1c(CCC(=O)O)ccc1-c1ccccc1	.	.	.	.	.
CCc1ccc2[nH]c(=O)c(C3C(C#N)=C(N)Oc4c3ccc3cccnc43)cc2c1 (stereo not given)	.	.	?	-86.4	?
O=C1c2ccccc2C(=O)c2cc(N3CCCCC3)ccc21	.	/	?	?	/
CCOc1ccc(/C=N/NC(=O)c2[nH]ncc2Br)c(O)c1	.	.	-83	-92	.
COc1cc(/C=N\NC(=O)c2sc(N)nc2C)cc(OC)c1OC	.	.	-82	-84	?
Clc1ccc(-n2ncc3c(NCC4CCCO4)ncnc32)cc1 (stereo not given)	10µM	.	.	.	.
CCOC(=O)c1ccc(N2CC3=C(C2=O)C(c2ccc(OC)cc2)NC(=O)N3C)cc1 (stereo not given)	/	.	/	/	/
O=C1CN(C(=O)c2cccc(Br)c2)C(c2ccccc2)c2cc(Cl)ccc2N1 (stereo not given)	/	.	/	/	/
O=C(NCc1cccnc1)c1csc([C@H]2C[C@H](O)[C@@H](CO)O2)n1	/	/	.	.	/
COc1ccc(C2=Nn3c(nnc3-c3ccccn3)SC2)cc1OC	.	?	-77	-82	?
CCC1=Nc2ccccc2-c2nnc(SC)nc2O1	.	.	.	.	?
COc1ccc(-c2oc3cc(OC(C)=O)cc(OC(C)=O)c3c(=O)c2OC)cc1	.	/	.	.	/
O=C1CSC(=S)N1/N=C/c1c(F)cccc1F	.	.	.	?	.
CCS(=O)(=O)Nc1cccc(-c2ccc3nnc(-c4cccnc4)n3n2)c1	.	.	-66.9	-85.5	?
CCCCCN1C=CC=C/C1=C\C=C(C#N)C#N	.	.	.	.	?
CCOC(=O)c1c(-c2cccs2)csc1NC(=O)CN1CCOCC1	.	.	.	.	.
C[C@H](NC(=O)[C@H](Cc1ccccc1)n1c(=O)[nH]c2ccccc2c1=O)C(=O)N1CCC(C(=O)O)CC1	4.47µM	.	.	.	.
CCc1ccc2oc(-c3ccc(OC)cc3)cc(=Nc3cccc(C(=O)O)c3)c2c1	.	.	.	.	.
NC(Cc1ccc(Cl)cc1)c1csc(Nc2cc(NCCCO)ncn2)n1 (stereo not given)	/	/	-70	-78	/
Cc1ccccc1-c1nnc(SC(C)C(=O)NC2CCCC2)o1 (stereo not given)	.	.	.	.	/
COc1ccc(NC(C)=O)cc1NC(C)C(=O)Nc1ccc(S(=O)(=O)N2CCCCC2)cc1 (stereo not given)	3.2µM	.	.	.	/
CCCCOc1ccc(C(=O)Nc2ccc(OCC(=O)N3CCOCC3)cc2)cc1	7.08µM	.	.	.	.
CC(=O)Nc1cncc(-c2cccc(S(C)(=O)=O)c2)n1	/	/	.	.	/
COc1ccc(C2CN=NC23CCc2ccccc2C3=O)cc1 (stereo not given)	4.47µM	.	.	/	.
SMILES	uPA generation	Mito fusion yeast	Six1-Eya2 inh	CtBP-E1A inh	MBNL1 CUG block
Cc1ccc(NC2=C/C(=N/S(=O)(=O)c3cccs3)c3ccccc3C2=O)cc1	.	.	?	.	.
O=C(/C=C/c1ccc([N+](=O)[O-])cc1)OCC(=O)N1CCCC1	.	/	.	-68	/
COC(=O)C1=C(C(=O)OC)SC(=C2C(=S)C(C)(C)N(C(=O)C(C)C)c3ccccc32)S1	.	.	?	.	.
O=C(N/N=C/c1cccc(O)c1)c1ccc(NC(=O)C2CCCCC2)cc1	.	.	.	.	.
CC(=O)N(CC(=O)N(CC(=O)O)c1ccc(Cl)cc1)c1ccc(Cl)cc1	.	/	.	.	/
C[C@@H]1CN([C@@H](C)CO)C(=O)CCCn2nncc2CO[C@H]1CN(C)C(=O)Nc1ccc(-c2cccs2)cc1	/	/	.	.	/
CN1/C(=C\C(=S)NC(=O)c2ccc([N+](=O)[O-])cc2)C(C)(C)c2ccccc21	.	.	?	?	.
O=C(N/N=C/c1cccc2nccnc12)c1ccncc1	.	.	-68	-89	?
O=C(NNc1c2ccccc2nc2ccccc12)c1ccc(O)cc1O	.	.	-84	-84	?
O=[N+]([O-])c1ccccc1/C=N/N1CCN(Cc2ccccc2)CC1	.	.	?	.	?
Oc1ccccc1C=NNC(=S)Nc1ccc(F)cc1	.	/	-76	-92	/
CCOC(=O)CSc1c(-c2ccc(Cl)cc2)[nH]c2ccccc12	.	?	.	/	.
Oc1ccccc1/C=N/NC(=S)NCCc1ccccc1	.	.	?	-65	.
Cc1cc([N+](=O)[O-])nn1CC(=O)N/N=C/c1ccc(O)cc1O	?	.	-85.2	?	.
O=c1cc(C(F)(F)F)nc(-n2[nH]c3c(c2=O)CCCC3)[nH]1	.	.	-84.6	-87.5	.
NCc1csc(Nc2ncccn2)n1	/	/	-73	-81	/
Oc1ccc2ccccc2c1/C=N/Nc1nnc(-c2ncc[nH]2)c2ccccc12	.	.	-67.0	-73.2	.
O=C(O)c1ccccc1-c1ccc(/C=c2\sc3nc4cc(Br)cnc4n3c2=O)o1	.	.	-81	?	?
O=C(C(=Cc1ccc(F)cc1)C(=O)c1ccccc1)c1ccccc1	/	/	.	.	/
O=C1C(Nc2ccccc2)=C/C(=N/S(=O)(=O)c2cccs2)c2ccccc21	.	.	-85.6	?	?
Cc1cccc(NC(=O)CSc2cccc3cccnc23)c1C	.	.	?	-78.6	.
COc1cc2c(cc1OC)C(O)=CC(=O)C2=O	/	/	.	.	/
Cc1ccc2cc(C3C(C#N)=C(N)Oc4c3ccc3cccnc43)c(=O)[nH]c2c1 (stereo not given)	/	.	-71.7	-93.7	?
O=C(CSc1ccc(-c2ccccn2)nn1)NCc1ccc(F)cc1	.	.	-81.0	-65.8	.
COc1ccc(C2=Nn3c(nnc3-c3cc(C)[nH]n3)SC2)cc1	.	.	-77	?	.
SMILES	uPA generation	Mito fusion yeast	Six1-Eya2 inh	CtBP-E1A inh	MBNL1 CUG block
CCN(CC)S(=O)(=O)c1cccc(C(=O)N/N=C/c2ccc(O)c(O)c2O)c1	.	.	-90.7	-93.5	.
CC1CCCN(c2ncnc3c2cnn3-c2ccc(Cl)cc2)C1 (stereo not given)	2.2µM	.	.	.	.
COc1cc(/C=N\NC(=O)c2ccc(Cn3nc([N+](=O)[O-])c(Cl)c3C)o2)ccc1O	.	.	-83	-84	?
CC(C)C[C@H](NC(=O)C1OC1C(=O)O)C(=O)NCCCCN=C(N)N (stereo not given in full)	/	.	/	/	/
Cc1ccc(CNC(=O)C2CCC(=O)N(Cc3cccc(F)c3)C2)s1 (stereo not given)	/	/	.	.	/
COc1ccc(C(=O)N/N=C/c2cc(Br)ccc2O)cc1OC	.	.	-68	-91	.
O=C(C1CCCCC1)N1C[C@@H](O)[C@H](n2cc(C3CC3)nn2)C[C@@H]1c1ccccc1	/	/	.	.	/
CC(C)(C)NC(=O)CCN(/N=C/c1ccccc1)C1=NS(=O)(=O)c2ccccc21	.	.	?	-65	.
